# Laboratory results as given in PubChem BioAssay (NCATS).
# Records with an inconclusive call do not appear. A call without a number means that no potency is given here. Calls of active or inactive are those of the source. Unless noted, calls come from the whole dose curve; as a rule, active = well fitted curve in the direction sought with a large enough effect; inconclusive = small, poorly fitted or top-dose-only effect, or another doubt; inactive = no such curve, though single readings can be large; an effect the other way counts as inactive or inconclusive. Where a SMILES comes first, the peptide text is derived from it. [ ]: non-standard residue; d: D form. pGlu = O=C1CC[C@@H](C(=O)O)N1; Thz = O=C(O)[C@@H]1CSCN1
# Assays:
# [1] = biological target: D(1A) dopamine receptor (Homo sapiens) (UniProt P21728); assay: HTS Assay for Allosteric Agonists of the Human D1 Dopamine Receptor: Primary Screen for Antagonists (AID 488983);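 note: calcium flux response to an EC80 dopamine challenge measured with no-wash dye; nearly all actives have a fitted effect of over 65% in size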
# Summary of the method: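 Cells are induced with tetracycline and incubated overnight at 30 C, then loaded with calcium dye for 30 to 90 minutes at room temperature. Compound addition is followed by a 180 s read, then an EC80 dopamine addition and another 180 s read.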
# [2] = biological target: ATPase family AAA domain-containing protein 5 (Homo sapiens) (UniProt Q96QE3); assay: Validation screen for small molecules that inhibit ELG1-dependent DNA repair in human embryonic kidney (HEK293T) cells expressing luciferase-tagged ELG1 (AID 493107);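 note: cells co-treated with the DNA-damaging agent 5-fluorouridine alongside compound; series mostly up to about 46 µM; inhibitors lower the ELG1-luciferase luminescence signal; nearly all actives have a fitted effect of over 70% in size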
# Summary of the method: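 Luminescence from ONE-Glo, developed 30 min at room temperature, served as read-out of ELG1-luciferase levels. Beforehand, reporter HEK293T cells received 5-fluorouridine plus test compound for 16 hr at 37 °C.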
# [3] = biological target: Thyrotropin-releasing hormone receptor (Homo sapiens) (UniProt P34981); assay: qHTS for Small Molecule Agonists and Allosteric Enhancers of Human TRH Receptor: Validation Screen for Agonists (AID 493127;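 active = calcium activation more than 3 SD above the typical response in the agonist read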;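 note: intracellular calcium rise by fluo-8 fluorescence before TRH EC20 addition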); settings: TRH receptor agonist cell assay; at 2 µM; stronger effect = higher value
# Summary of the method: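 Cells 2000/well, 10% FCS, 18 h 33.5C/5% CO2 → fluo-8 Ca dye, RT 30 min–1.5 h → FDSS baseline 10 × 1 s → compound added → 230 cycles (1 s/cycle) agonist mode. TRH controls.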
# [4] = Nrf2 qHTS screen for inhibitors: Validation (AID 493153; active = well fitted inhibition curve with a large enough effect in the main read-out, with a control signal flat, not every such curve was filed as active); settings: Potency: luciferase luminescence; viability change: measured here: cytotoxicity max response
# Summary of the method: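 Luminescence from an ARE-firefly luciferase reporter in A549 cells gives Nrf2 inhibition; an earlier CellTiter-Fluor fluorescent read flags cytotoxicity. Cells in 5% FBS OPTI-MEM received compound dilution series for 18-24 h at 37°C.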
# [5] = biological target: Galactokinase (Homo sapiens) (UniProt P51570); assay: qHTS Validation Assay for Inhibitors of Human Galactokinase (GALK) (AID 493189)
# Summary of the method: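 5 nM GALK / 100 uM galactose / 35 uM ATP, 20 mM HEPES pH8.0, 5 mM MgCl2, 60 mM NaCl, 1 mM DTT, 0.01% BSA (final). RT 1 h; Kinase-Glo Plus luminescence.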
# [6] = biological target: ATP-dependent 6-phosphofructokinase (Trypanosoma brucei brucei) (UniProt O15648); assay: qHTS Assay to Find Inhibitors of T. brucei phosphofructokinase: hit validation (AID 492961);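 note: luminescence reports ADP formed as PFK phosphorylates fructose-6-phosphate with ATP; series mostly up to about 51 µM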
# Summary of the method: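 ADP-Glo luminescence read-out of ADP formed by 1.25 nM PFK from 0.1 mM ATP and 0.5 mM F6P (TEA pH 8.0, 45 min, RT). Compounds titrated; activity normalized to no-enzyme and full-enzyme controls.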
# [7] = qHTS for Inhibitors of Cell Surface uPA Generation: Validation Assay (AID 493164)
# Summary of the method: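 RAW 264.7 cells (4000/well) were plated overnight, then exposed for 18 h at 37 C, 5% CO2 to compounds in a 7-point 1:5 titration (2.45 nM–38.3 uM final). Intracellular ATP was read by ATP-Lite luminescence.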
# [8] = Validation screen for small molecules that induce genotoxicity in human embryonic kidney (HEK293T) cells expressing luciferase-tagged ELG1 (AID 493106); note: potency is the fitted concentration of half-maximal effect
# Summary of the method: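 Luminescence from an ELG1-luciferase fusion serves as the read-out, rising when genetic stress elevates ELG1 protein. HEK293T reporter cells (2,000 per well) received 23 nL compound, incubated 16 hr at 37 °C, then ONE-Glo for 30 min at room temperature.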
# D(1A) dopamine receptor (Homo sapiens), sequence (P21728 whole entry, looked up): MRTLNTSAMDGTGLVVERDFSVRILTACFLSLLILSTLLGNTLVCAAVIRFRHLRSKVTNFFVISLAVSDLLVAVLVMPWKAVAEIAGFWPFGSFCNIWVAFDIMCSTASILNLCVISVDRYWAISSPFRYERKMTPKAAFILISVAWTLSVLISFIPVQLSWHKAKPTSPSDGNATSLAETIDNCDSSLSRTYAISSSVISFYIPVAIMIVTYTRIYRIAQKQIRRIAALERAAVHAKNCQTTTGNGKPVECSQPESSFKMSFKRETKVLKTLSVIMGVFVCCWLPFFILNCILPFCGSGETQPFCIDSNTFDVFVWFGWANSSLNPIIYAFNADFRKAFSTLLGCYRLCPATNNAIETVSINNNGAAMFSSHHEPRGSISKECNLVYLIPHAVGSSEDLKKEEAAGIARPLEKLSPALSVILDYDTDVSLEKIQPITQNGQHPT
# Galactokinase (Homo sapiens), sequence (P51570 whole entry, looked up): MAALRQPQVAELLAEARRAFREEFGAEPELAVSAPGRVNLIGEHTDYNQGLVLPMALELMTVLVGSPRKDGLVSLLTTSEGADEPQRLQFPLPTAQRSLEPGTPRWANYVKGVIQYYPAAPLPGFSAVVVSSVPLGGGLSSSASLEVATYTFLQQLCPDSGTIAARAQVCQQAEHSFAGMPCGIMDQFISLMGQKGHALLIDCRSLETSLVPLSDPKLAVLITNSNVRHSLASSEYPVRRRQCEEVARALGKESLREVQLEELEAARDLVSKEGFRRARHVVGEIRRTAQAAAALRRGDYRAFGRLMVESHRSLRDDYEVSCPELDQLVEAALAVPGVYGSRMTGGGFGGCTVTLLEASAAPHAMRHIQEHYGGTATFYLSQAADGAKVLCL
# Thyrotropin-releasing hormone receptor (Homo sapiens), sequence (P34981 whole entry, looked up): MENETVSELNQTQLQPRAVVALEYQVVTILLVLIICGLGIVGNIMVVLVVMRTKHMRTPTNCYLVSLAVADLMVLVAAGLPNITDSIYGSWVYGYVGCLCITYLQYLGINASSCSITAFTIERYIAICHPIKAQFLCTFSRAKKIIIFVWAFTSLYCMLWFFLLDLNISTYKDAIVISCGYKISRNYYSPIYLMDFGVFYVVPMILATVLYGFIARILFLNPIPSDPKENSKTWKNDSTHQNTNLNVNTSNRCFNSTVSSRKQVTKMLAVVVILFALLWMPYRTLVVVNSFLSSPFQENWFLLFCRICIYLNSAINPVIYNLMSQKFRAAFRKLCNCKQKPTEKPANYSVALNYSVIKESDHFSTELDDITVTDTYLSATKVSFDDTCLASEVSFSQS
# ATP-dependent 6-phosphofructokinase (Trypanosoma brucei brucei), sequence (O15648 whole entry, looked up): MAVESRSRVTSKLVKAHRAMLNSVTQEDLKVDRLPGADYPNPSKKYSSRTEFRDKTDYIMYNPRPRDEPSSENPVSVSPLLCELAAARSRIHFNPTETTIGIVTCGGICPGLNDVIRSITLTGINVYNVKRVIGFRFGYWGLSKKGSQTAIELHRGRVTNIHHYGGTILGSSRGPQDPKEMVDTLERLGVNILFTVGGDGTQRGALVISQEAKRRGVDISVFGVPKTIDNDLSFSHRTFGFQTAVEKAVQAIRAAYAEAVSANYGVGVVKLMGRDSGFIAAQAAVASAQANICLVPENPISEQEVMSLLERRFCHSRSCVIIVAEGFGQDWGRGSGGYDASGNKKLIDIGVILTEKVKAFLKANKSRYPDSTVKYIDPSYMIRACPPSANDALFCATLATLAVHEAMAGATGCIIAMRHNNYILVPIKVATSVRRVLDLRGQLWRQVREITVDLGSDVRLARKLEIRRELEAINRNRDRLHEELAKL
# ATPase family AAA domain-containing protein 5 (Homo sapiens), sequence (Q96QE3 whole entry, looked up, the tested form may be a part): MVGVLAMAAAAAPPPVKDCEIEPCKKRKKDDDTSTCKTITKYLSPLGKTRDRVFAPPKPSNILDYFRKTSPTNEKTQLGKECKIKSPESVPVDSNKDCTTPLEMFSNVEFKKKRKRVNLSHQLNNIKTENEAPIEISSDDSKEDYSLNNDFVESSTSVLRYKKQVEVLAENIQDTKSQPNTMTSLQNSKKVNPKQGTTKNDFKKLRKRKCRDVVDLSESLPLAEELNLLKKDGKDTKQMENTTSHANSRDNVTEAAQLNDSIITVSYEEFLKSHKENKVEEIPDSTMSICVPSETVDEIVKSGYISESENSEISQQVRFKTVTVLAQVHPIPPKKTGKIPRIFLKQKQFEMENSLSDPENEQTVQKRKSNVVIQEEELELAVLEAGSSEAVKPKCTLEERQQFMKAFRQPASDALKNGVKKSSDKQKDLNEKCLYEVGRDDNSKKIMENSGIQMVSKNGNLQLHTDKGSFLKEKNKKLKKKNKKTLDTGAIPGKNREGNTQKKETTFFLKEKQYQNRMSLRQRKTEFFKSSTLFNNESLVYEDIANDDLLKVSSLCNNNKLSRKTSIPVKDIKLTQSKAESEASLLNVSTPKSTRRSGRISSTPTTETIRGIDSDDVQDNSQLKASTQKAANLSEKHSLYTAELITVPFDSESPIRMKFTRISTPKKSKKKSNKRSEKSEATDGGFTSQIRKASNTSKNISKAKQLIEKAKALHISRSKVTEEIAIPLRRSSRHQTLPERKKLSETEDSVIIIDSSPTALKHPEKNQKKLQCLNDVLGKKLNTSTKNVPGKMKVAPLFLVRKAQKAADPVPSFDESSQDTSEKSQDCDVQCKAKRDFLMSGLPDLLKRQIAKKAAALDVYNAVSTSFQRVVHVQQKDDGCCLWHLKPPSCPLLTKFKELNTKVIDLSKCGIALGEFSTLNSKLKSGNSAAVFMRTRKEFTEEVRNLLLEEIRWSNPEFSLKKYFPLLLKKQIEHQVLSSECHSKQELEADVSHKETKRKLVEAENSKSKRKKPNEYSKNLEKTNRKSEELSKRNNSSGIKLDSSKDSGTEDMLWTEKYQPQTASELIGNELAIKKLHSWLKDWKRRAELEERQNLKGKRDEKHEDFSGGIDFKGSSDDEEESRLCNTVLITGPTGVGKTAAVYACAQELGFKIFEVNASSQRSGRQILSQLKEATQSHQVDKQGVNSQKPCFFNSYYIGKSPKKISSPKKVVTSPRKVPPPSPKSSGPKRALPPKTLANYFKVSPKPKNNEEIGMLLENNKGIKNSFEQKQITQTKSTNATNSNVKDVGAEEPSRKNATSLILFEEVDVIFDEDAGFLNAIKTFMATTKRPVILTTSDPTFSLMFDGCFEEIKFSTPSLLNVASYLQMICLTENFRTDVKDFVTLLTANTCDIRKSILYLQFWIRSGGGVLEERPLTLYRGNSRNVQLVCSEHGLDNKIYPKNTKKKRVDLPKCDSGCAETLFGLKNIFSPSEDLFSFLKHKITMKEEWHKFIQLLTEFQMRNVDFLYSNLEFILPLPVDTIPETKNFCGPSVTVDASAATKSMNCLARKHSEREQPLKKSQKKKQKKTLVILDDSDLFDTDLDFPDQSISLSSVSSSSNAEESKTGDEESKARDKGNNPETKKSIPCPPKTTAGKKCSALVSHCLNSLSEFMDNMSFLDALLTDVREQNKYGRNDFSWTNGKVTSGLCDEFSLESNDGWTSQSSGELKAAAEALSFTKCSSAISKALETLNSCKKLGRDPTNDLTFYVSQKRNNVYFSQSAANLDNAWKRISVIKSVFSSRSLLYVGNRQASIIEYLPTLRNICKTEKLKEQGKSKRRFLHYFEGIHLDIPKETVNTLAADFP
structure (smiles),measurement,setting,value
N#C/C(=C\c1ccc(O)c(O)c1)C(=O)c1ccc(O)c(O)c1,Potency,[1],inactive
same,Potency,[2],inactive
same,activation,[3],-0.562% (inactive)
same,Potency,[4],inactive
same,viability change,[4],-19.7%
same,Potency,[5],inactive
CCCCCCOc1ccccc1C(N)=O,outcome,[6],inactive
CCOC(=O)c1ccccc1O,outcome,[6],inactive
CCCCC#Cc1nc(NC)c2ncn([C@@H]3O[C@H](CO)[C@@H](O)[C@H]3O)c2n1,Potency,[1],inactive
same,Potency,[2],inactive
same,Potency,[4],inactive
same,viability change,[4],2.21%
same,outcome,[7],inactive
Cc1c(Nc2ncccc2C(=O)O)cccc1C(F)(F)F,outcome,[6],inactive
CC(C)CC(NP(=O)(O)O[C@@H]1O[C@@H](C)[C@H](O)[C@@H](O)[C@H]1O)C(=O)NC(Cc1c[nH]c2ccccc12)C(=O)O (stereo partly drawn),Potency,[1],inactive
same,Potency,[2],inactive
same,Potency,[4],inactive
same,viability change,[4],-0.0491%
same,outcome,[7],inactive
CN1CCc2cc(NC(=O)Nc3cccnc3)ccc21,Potency,[1],inactive
same,activation,[3],-2.62% (inactive)
same,Potency,[4],inactive
same,viability change,[4],-3.61%
same,outcome,[7],inactive
same,Potency,[5],inactive
Nc1cc(-c2ccncc2)c[nH]c1=O,outcome,[6],inactive
O=c1[nH]c2ccccc2n1CCCN1CCN(C(c2ccccc2)c2ccccc2)CC1,outcome,[6],inactive
same,Potency,[5],inactive
C=CC(=O)c1ccc(CCCCCC)cc1,Potency,[8],inactive
same,Potency,[2],inactive
same,Potency,[4],inactive
same,viability change,[4],-13%
same,outcome,[7],inactive
NC(N)=NC(=O)c1nc(Cl)c(N2CCCCCC2)nc1N,Potency,[8],inactive
same,Potency,[2],inactive
same,activation,[3],3.31% (inactive)
same,Potency,[4],inactive
same,viability change,[4],-0.682%
same,outcome,[7],inactive
same,Potency,[5],inactive
O=C1CN(/N=C/c2ccc(-c3ccc([N+](=O)[O-])cc3)o2)C(=O)N1,outcome,[6],inactive
CC(C)(C)c1ccc(S(=O)(=O)/C=C/C#N)cc1,activation,[3],7.44% (inactive)
same,Potency,[4],inactive
same,viability change,[4],4.47%
same,outcome,[7],inactive
same,Potency,[5],inactive
CC1(C)C[C@@H]1C(=O)N/C(=C\CCCCSC[C@H](N)C(=O)O)C(=O)O,outcome,[6],inactive
O=C(O)COc1ccc(C(=O)c2cccs2)c(Cl)c1Cl,outcome,[6],inactive
O=C(Nc1cccc(C(=O)Nc2ccc(S(=O)(=O)O)c3cc(S(=O)(=O)O)cc(S(=O)(=O)O)c23)c1)Nc1cccc(C(=O)Nc2ccc(S(=O)(=O)O)c3cc(S(=O)(=O)O)cc(S(=O)(=O)O)c23)c1,Potency,[8],inactive
same,Potency,[2],inactive
same,activation,[3],0.875% (inactive)
same,Potency,[4],inactive
same,viability change,[4],-3.71%
same,outcome,[7],inactive
same,Potency,[5],inactive
C=C(Nc1ccc(OCC)cc1)Nc1ccc(OCC)cc1,outcome,[6],inactive
O=C(O)[C@H](O)[C@@H](O)[C@H](O)[C@H](O)CO,outcome,[6],inactive
Nc1c(CC(=O)O)cccc1C(=O)c1ccc(Br)cc1,outcome,[6],inactive
C=CCCCCCCCCC(=O)O,outcome,[6],inactive
N.N.O=C(O)C1(C(=O)O)CCC1.[Pt],activation,[3],-0.5% (inactive)
same,Potency,[5],inactive
Cc1cc(O)c2ccccc2c1O,outcome,[6],inactive
Cc1ccc(C(=O)c2ccc(CC(=O)O)n2C)cc1,outcome,[6],inactive
C#C[C@]1(O)CC[C@H]2[C@@H]3CCC4=Cc5oncc5CC4(C)[C@H]3CCC21C (stereo partly drawn),Potency,[8],inactive
same,outcome,[7],inactive
Nc1ncnc2c1ncn2[C@@H]1O[C@H](COP(=O)(O)OP(=O)(O)OP(=O)(O)OP(=O)(O)OC[C@@H]2O[C@H](n3cnc4c(N)ncnc43)[C@@H](O)[C@H]2O)[C@@H](O)[C@H]1O,Potency,[8],inactive
same,Potency,[4],inactive
same,viability change,[4],2.98%
same,outcome,[7],inactive
CCCCCCCCCCCC(=O)[O][Sn]([CH2]CCC)([CH2]CCC)[O]C(=O)CCCCCCCCCCC,outcome,[6],inactive
O=C(Nc1ccc(C(=O)O)c(O)c1)c1ccccc1,outcome,[6],inactive
COc1cc2c3cc1Oc1cc(ccc1O)C[C@@H]1c4c(cc(OC)c(O)c4Oc4ccc(cc4)C[C@@H]3N(C)CC2)CC[N+]1(C)C,outcome,[6],inactive
N#C/C(=C\c1ccc(O)c(O)c1)C(=O)NCCCc1ccccc1,Potency,[8],inactive
same,activation,[3],0.625% (inactive)
same,Potency,[4],inactive
same,viability change,[4],-10.3%
same,outcome,[7],inactive
same,Potency,[5],inactive
CCCCC[C@H](O)/C=C/[C@@H]1[C@@H](C/C=C\CCCC(=O)O)[C@@H](O)C[C@H]1O,outcome,[6],inactive
O=C1CC[C@@H](C(=O)N2CSC[C@H]2C(=O)O)N1 ([pGlu]-[Thz]-OH),outcome,[6],inactive
CCCC(=O)OC[C@@H](OC(=O)CCC)[C@@H](OC(=O)CCC)[C@H](Cn1c2nc(=O)[nH]c(=O)c-2nc2cc(C)c(C)cc21)OC(=O)CCC,outcome,[6],inactive
C=C/C(C)=C/[C@@]1(C)SC(=O)C(C)=C1O,activation,[3],0.875% (inactive)
same,Potency,[5],inactive
CN[C@H](CC(C)C)C(=O)N[C@H]1C(=O)N[C@@H](CC(N)=O)C(=O)N[C@H]2C(=O)N[C@H]3C(=O)N[C@H](C(=O)N[C@H](C(=O)O)c4cc(O)cc(O)c4-c4cc3ccc4O)[C@H](O)c3ccc(c(Cl)c3)Oc3cc2cc(c3O[C@@H]2O[C@H](CO)[C@@H](O)[C@H](O)[C@H]2O[C@H]2C[C@](C)(N)[C@H](O)[C@H](C)O2)Oc2ccc(cc2Cl)[C@H]1O,activation,[3],-0.312% (inactive)
same,Potency,[5],inactive
c1ccc2sc(SSc3nc4ccccc4s3)nc2c1,outcome,[6],inactive
Nc1ccc(C(=O)O)c(O)c1,outcome,[6],inactive
CSc1nc(N)c2ncn([C@@H]3O[C@H](COP(=O)(O)OP(=O)(O)OP(=O)(O)O)[C@@H](O)[C@H]3O)c2n1,Potency,[8],inactive
same,Potency,[4],inactive
same,viability change,[4],-1.62%
same,outcome,[7],inactive
O=C(OCc1ccccc1)c1ccccc1,outcome,[6],inactive
COC(=O)C1=C(C)NC(C)=C(C(=O)OCC(C)C)C1c1ccccc1[N+](=O)[O-] (stereo not drawn),outcome,[6],inactive
CC(C)(C)NCC(O)COc1nsnc1N1CCOCC1 (stereo not drawn),Potency,[5],inactive
C[S+](CC[C@H](N)C(=O)O)C[C@H]1O[C@@H](n2cnc3c(N)ncnc32)[C@H](O)[C@@H]1O (stereo partly drawn),outcome,[6],inactive
CC(C)(C=O)Cc1cc(C(C)(C)C)c(O)c(C(C)(C)C)c1,Potency,[8],inactive
same,Potency,[2],inactive
same,activation,[3],-9.5% (inactive)
same,Potency,[4],inactive
same,viability change,[4],5.81%
same,outcome,[7],inactive
same,Potency,[5],inactive
CCCOC(=O)c1ccc(O)cc1,outcome,[6],inactive
CC[C@@H](C)[C@H]1O[C@]2(CC[C@@H]1C)C[C@@H]1C[C@@H](C/C=C(\C)[C@@H](O[C@H]3C[C@H](OC)[C@@H](O[C@H]4C[C@H](OC)[C@@H](O)[C@H](C)O4)[C@H](C)O3)[C@@H](C)/C=C/C=C3\CO[C@@H]4[C@H](O)C(C)=C[C@@H](C(=O)O1)[C@]34O)O2,Potency,[5],inactive
O=C1CN(/N=C/c2ccc([N+](=O)[O-])o2)C(=O)N1,outcome,[6],inactive
Nc1ccn([C@@H]2O[C@H](CO)[C@@H](O)[C@@H]2O)c(=O)n1,activation,[3],-0.125% (inactive)
Fc1cccc(/C=N/N=C/c2cccc(F)c2)c1,Potency,[8],23.1 µM (active)
same,activation,[3],-7.56% (inactive)
same,Potency,[4],inactive
same,viability change,[4],1.98%
same,outcome,[7],inactive
same,Potency,[5],inactive
CCCCCCCCCCCCCCCC(=O)OC(C)C,outcome,[6],inactive
